PubChem BioAssay
Active and inactive are the calls of the source.

Key:
Albumin (Bos taurus) = Albumin (Bos taurus) (UniProt P02769); assay: bovine serum albumin binders on microarray, profiling panel, artefact control for SMM control protein annotation, biochemical, small-molecule microarray, Alexa647 label, 635/667 nm fluorescence (AID 1118); conditions: BSA-A647 binding, fluorescence 635 nm, higher = more signal;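 also: score merges 667 nm emission intensity and signal-to-noise per printed compound spot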
[1] = small-molecule microarray binders of probe aXIP, primary screen, biochemical, NeuroSMM set, 635/667 nm fluorescence (AID 1119); conditions: higher = more signal, called active from +8 up or from −8 down;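 also: probe is the protein aXip251-270 applied at 1 µg/mL to compound-printed slides; binding of probe to printed compounds measured as 667 nm fluorescence plus signal to noise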
[2] = small-molecule binders of probe aNOTCH3, primary screen, biochemical, small-molecule microarray, 635/667 nm fluorescence (AID 1120); conditions: higher = more signal;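 also: probe is a biotin-tagged antibody raised against NOTCH3 rather than NOTCH3 protein; score merges spot fluorescence near 667 nm with spot signal to noise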
[3] = small-molecule binders of probe aNOTCH2, primary screen, biochemical, small-molecule microarray, 635/667 nm fluorescence (AID 1121); conditions: higher = more signal;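 also: score merges feature fluorescence read at 667 nm with its signal to noise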
[4] = target: Carbonic anhydrase 2 (Homo sapiens) (UniProt P00918); assay: CAII small-molecule binders, profiling panel, biochemical, small-molecule microarray, Alexa647-labelled CAII (AID 1122); conditions: CAII-A647 binding fluorescence, higher = more signal
[5] = COS7 lysate on small-molecule microarray, probe aHis, 635 nm (AID 1123); conditions: COS7 cell lysate, fluorescence, higher = more signal;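 also: z-score combines 667nm fluorescence intensity with signal-to-noise per printed compound spot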
[6] = compound binding in COS7 lysate, probe aLAP1, primary screen, cell lysate, small-molecule microarray (AID 1124); conditions: probe aLAP1, fluorescence, higher = more signal;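 also: lysate comes from COS7 cells expressing LAP1 and is applied at 0.3 µg/mL; score merges spot fluorescence near 667 nm with signal-to-noise over triplicate slides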
Sam68 (KHDRBS1) = assay: Sam68 small-molecule binders, primary screen, biochemical, small-molecule microarray, 635 nm fluorescence (AID 1125); conditions: small-molecule microarray binding, higher = more signal;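 also: score merges 667 nm channel intensity with signal to noise over triplicate slides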
[7] = tested on: Chordin-like protein 2 (CHRDL2); assay: CHRDL2 small-molecule binders, primary screen, biochemical, small-molecule microarray, 635 nm fluorescence (AID 1126); conditions: small-molecule microarray binding, fluorescence 635 nm; higher = more signal;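 also: printed compound slides probed with Chrdl2 protein at 4 µg/mL for 1 h at 4 C; score merges 667 nm emission intensity with signal to noise over three replicate slides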
[8] = target: Concanavalin-A (Canavalia ensiformis) (UniProt P02866); assay: ConA small-molecule binders, primary screen, artefact control for SMM control protein annotation, biochemical, small-molecule microarray, Alexa647 label, 635 nm (AID 1127); conditions: ConA-A647 binding fluorescence, higher = more signal;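 also: z combines 667 nm emission intensity with signal-to-noise across three replicate slides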
[9] = anti-His antibody binders, primary screen, artefact control for SMM control protein annotation, biochemical, small-molecule microarray, 635 nm fluorescence (AID 1128); conditions: anti-His Alexa647 antibody binding, higher = more signal;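 also: score merges feature fluorescence with signal-to-noise for each printed compound spot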
[10] = tested on: Human papillomavirus type 1a E7 protein (residues 1-88); assay: HPV1a E7 small-molecule binders, primary screen, biochemical, small-molecule microarray, residues 1-88, 635 nm (AID 1129); conditions: small-molecule microarray binding, fluorescence 635 nm; higher = more signal
[11] = target: Focal adhesion kinase 1 (Homo sapiens) (UniProt Q05397); assay: small-molecule microarray binders of FAK, primary screen, biochemical, 635/667 nm fluorescence, BSA, DTT (AID 1130); conditions: PTK2 binding, 635 nm fluorescence, higher = more signal;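 also: composite of spot emission at 667 nm and signal to noise over triplicate slides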
[12] = tested on: Fibrinogen (Alexa647-labelled); assay: fibrinogen binders on compound microarrays, profiling panel, artefact control for SMM control-protein annotation, biochemical, small-molecule microarray, 635/667 nm fluorescence (AID 1131); conditions: fibrinogen-A647 binding fluorescence, higher = more signal;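 also: z-score merges 667 nm fluorescence with per-spot signal-to-noise over triplicate slides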
[13] = target: Follistatin (Homo sapiens) (UniProt P19883); assay: follistatin binders on small-molecule microarrays, primary screen, biochemical, small-molecule microarray, 635/667 nm fluorescence (AID 1132); conditions: FST binding, 635 nm fluorescence, higher = more signal
[14] = target: Fibroblast growth factor 2 (Homo sapiens) (UniProt P09038); assay: FGF2 binders on small-molecule microarrays, primary screen, biochemical, small-molecule microarray, 635/667 nm fluorescence (AID 1133); conditions: small-molecule microarray binding, FGF2, fluorescence 635/667; higher = more signal
[15] = mitochondrial membrane potential change in A549 cells, profiling panel, cell-based, JC-1 fluorescence, basal, 24 h, 100 nL (AID 1138); conditions: higher = more signal;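 also: A549 lung adenocarcinoma cells under basal conditions with no added stimulus; test concentration not given here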
Lefty1 = Lefty1 binders on small-molecule microarrays, primary screen, biochemical, small-molecule microarray, 635/667 nm fluorescence (AID 1139); conditions: small-molecule microarray binding, fluorescence 635/667; higher = more signal
[16] = tested on: wheat germ agglutinin (Triticum aestivum), Alexa647-labelled; assay: wheat germ agglutinin binders on compound microarrays, profiling panel, artefact control for SMM control-protein annotation, biochemical, small-molecule microarray, 635/667 nm fluorescence (AID 1140); conditions: WGA-A647 binding, 635 nm fluorescence, higher = more signal;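 also: score merges 667 nm feature emission with signal to noise over triplicate slides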
[17] = target: Luciferin 4-monooxygenase (Photinus pyralis) (UniProt P08659); assay: firefly luciferase enzyme inhibitors, primary screen, biochemical, luminescence, purified enzyme, 2006 set (AID 1141); conditions: SteadyGlo luminescence, 30 min, higher = more signal, called active from +8 up or from −8 down;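 also: cell-free assay with purified firefly luciferase at 100 ng per well in PBS; test concentration not given here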
Chain of Luciferin 4-monooxygenase (Photinus pyralis) (P08659 whole entry, looked up): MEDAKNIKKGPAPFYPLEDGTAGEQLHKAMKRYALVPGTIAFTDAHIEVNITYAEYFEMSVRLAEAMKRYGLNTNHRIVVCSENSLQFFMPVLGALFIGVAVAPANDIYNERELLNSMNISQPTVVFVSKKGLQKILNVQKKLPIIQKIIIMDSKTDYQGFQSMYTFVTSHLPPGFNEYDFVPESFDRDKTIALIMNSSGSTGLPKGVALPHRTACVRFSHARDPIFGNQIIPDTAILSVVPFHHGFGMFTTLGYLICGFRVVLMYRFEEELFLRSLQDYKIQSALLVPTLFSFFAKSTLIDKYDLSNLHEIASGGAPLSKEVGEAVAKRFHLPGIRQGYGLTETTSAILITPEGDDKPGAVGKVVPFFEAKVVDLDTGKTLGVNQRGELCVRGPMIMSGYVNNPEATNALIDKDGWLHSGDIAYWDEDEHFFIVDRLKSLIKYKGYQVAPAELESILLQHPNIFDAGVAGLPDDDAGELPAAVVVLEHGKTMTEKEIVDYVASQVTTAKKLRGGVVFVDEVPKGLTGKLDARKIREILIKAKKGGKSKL

Chain of Follistatin (Homo sapiens) (P19883 whole entry, looked up): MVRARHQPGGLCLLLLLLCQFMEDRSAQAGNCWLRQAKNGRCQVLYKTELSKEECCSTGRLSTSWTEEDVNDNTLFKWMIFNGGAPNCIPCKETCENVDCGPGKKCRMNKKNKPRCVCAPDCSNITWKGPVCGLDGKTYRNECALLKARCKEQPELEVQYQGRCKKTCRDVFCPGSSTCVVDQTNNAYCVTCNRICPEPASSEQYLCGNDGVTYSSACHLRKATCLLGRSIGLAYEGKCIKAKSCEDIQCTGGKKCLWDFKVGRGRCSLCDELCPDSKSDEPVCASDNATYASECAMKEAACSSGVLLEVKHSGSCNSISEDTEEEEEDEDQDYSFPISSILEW
Chain of Fibroblast growth factor 2 (Homo sapiens) (P09038 whole entry, looked up): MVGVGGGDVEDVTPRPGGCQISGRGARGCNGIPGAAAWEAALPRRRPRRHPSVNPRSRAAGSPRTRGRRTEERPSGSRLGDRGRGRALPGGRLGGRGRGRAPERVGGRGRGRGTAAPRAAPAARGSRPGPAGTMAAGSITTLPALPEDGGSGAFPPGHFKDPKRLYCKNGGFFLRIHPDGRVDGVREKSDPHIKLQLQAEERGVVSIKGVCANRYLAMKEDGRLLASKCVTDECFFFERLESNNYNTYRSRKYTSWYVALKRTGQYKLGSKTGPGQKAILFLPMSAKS
Chain of Albumin (Bos taurus) (P02769 whole entry, looked up): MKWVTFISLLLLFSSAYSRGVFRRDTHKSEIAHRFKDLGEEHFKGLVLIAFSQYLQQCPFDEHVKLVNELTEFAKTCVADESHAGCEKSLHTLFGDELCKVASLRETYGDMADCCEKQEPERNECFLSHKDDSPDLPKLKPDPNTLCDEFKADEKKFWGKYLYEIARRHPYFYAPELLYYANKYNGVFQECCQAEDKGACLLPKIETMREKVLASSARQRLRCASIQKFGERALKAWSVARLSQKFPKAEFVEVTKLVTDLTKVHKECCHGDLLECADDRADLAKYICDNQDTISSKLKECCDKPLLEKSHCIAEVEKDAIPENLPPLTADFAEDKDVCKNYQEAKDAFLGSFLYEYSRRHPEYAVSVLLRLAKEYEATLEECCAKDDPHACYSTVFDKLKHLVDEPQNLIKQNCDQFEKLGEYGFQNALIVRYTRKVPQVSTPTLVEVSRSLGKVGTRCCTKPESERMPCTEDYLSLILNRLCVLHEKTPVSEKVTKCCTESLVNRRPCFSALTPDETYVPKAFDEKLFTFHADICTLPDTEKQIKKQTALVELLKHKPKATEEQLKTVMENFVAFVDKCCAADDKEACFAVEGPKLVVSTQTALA
Chain of Concanavalin-A (Canavalia ensiformis) (P02866 whole entry, looked up): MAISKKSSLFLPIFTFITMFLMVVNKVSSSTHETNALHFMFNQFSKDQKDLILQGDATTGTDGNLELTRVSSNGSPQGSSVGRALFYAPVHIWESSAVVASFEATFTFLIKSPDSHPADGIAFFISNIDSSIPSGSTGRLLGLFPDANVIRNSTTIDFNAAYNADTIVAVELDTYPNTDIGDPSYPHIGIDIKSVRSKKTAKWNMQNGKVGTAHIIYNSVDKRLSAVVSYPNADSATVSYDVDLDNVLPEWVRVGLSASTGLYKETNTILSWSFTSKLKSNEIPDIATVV
Chain of Focal adhesion kinase 1 (Homo sapiens) (Q05397 whole entry, looked up): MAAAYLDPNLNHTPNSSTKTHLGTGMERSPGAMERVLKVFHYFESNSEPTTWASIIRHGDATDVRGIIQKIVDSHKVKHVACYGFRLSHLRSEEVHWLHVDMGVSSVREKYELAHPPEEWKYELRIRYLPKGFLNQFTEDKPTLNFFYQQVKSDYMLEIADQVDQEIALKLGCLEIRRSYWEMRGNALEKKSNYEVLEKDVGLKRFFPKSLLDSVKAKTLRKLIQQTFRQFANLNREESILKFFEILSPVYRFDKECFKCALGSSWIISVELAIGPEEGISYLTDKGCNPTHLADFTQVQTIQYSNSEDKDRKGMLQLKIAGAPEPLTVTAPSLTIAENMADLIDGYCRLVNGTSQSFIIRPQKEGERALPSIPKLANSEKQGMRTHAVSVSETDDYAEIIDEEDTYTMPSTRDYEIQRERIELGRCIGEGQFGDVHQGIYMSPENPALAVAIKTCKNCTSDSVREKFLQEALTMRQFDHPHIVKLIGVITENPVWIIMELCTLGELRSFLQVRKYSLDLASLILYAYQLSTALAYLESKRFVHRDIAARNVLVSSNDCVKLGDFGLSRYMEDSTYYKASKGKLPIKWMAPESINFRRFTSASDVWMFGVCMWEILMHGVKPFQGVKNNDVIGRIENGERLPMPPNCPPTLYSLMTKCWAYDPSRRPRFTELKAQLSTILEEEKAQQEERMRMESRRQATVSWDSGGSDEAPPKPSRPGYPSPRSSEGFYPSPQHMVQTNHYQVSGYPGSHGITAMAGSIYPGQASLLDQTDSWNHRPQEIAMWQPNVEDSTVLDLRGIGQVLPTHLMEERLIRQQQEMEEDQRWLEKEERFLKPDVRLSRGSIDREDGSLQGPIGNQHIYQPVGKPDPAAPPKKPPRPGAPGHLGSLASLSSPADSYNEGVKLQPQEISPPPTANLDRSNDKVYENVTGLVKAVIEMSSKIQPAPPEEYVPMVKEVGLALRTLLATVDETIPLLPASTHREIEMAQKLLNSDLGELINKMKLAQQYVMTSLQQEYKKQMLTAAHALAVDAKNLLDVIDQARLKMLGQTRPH

Row | SMILES | composite z-score (Albumin (Bos taurus)) | composite Z-score [1] | composite z-score [2] | composite z-score [3] | composite z-score [4] | composite z-score [5] | composite z-score [6] | composite z-score (Sam68 (KHDRBS1)) | composite z-score [7] | composite z-score [8] | composite z-score [9] | composite z-score [10] | composite z-score [11] | composite z-score [12] | composite z-score [13] | composite z-score [14] | z-score [15] | composite z-score (Lefty1) | composite z-score [16] | z-score [17]
1 | C=C(COC)/C(=C/C[C@H](OC(C)=O)c1ccc(CO)o1)c1cc(C(=O)OC)ccc1OC | 0.424 | 0.482 (inactive) | -0.103 | -0.155 | 0.654 | 0.107 | 0.022 | 0.322 | 0.0151 | -0.714 | 0.795 | 0.516 | 0.0348 | 0.255 | 0.435 | -0.1 | -0.91 | 0.57 | -0.199 | -0.769 (inactive)
2 | COC(=O)[C@@]1(Cc2ccc(OC)cc2)[C@H]2c3cc(C(=O)N(C)C)n(Cc4ccc(S(C)(=O)=O)cc4)c3C[C@H]2CN1C(=O)c1ccccc1 | 0.49 | -0.357 (inactive) | 0.697 | -0.168 | 0.725 | 2.72 | 0.969 | 0.549 | -0.948 | -1.06 | 1.84 | 1.26 | 1.07 | 0.849 | 1.11 | -0.56 | 0.956 | 0.0038 | 1.23 | 1.75 (inactive)
3 | C[C@H]1C2[C@H](Cc3ccccc3)NC(=O)[C@]23C(=O)N[C@H](Cc2ccccc2)C(=O)N2CCC[C@H]2C(=O)NC/C=C\C/C=C/C3[C@@H]2O[C@]12C (stereo not given in full) | 0.157 | 0.0894 (inactive) | -0.0613 | 0.0022 | 0.0997 | -0.0175 | 0.249 | 0.194 | 0.132 | 0.78 | 0.102 | -0.338 | 1.11 | 0.354 | 0.559 | 0.212 | 0.367 | 0.302 | 0.737 | -0.587 (inactive)
4 | O=C1N(Cc2ccccc2)c2ccccc2[C@@H]2OC(c3ccc(OCCCO)cc3)=N[C@]12CCS(=O)(=O)c1ccccc1 | 0.272 | 1.29 (inactive) | 0.147 | -0.0079 | 0.626 | 2.52 | -0.276 | 0.895 | 0.0187 | 1.14 | 0.218 | 1.2 | 0.564 | 0.92 | 1.15 | 0.311 | -0.311 | 0.0829 | 1.19 | -1.45 (inactive)
5 | COc1cc2c(cc1O)C(C1CC1)N(Cc1sc3ccccc3c1Cl)CC2 (stereo not given) | 0.718 | -0.909 (inactive) | -0.152 | -0.0984 | 0.76 | 2.69 | 0.862 | 0.888 | 0.185 | 0.0387 | 1.53 | 0.87 | -0.0249 | 0.762 | 0.439 | 0.124 | -1.55 | -0.619 | 0.402 | -0.593 (inactive)
